Measured values from PubChem BioAssay (NCI).
Where “and” joins values, the source holds several entries; their conditions need not be identical. Identical values can stand only once. This is part of a sample that, as a whole, favours compounds with a hit. Of some 79,000 tested, about 15% had one in any assay. Values without a mark were called inactive. Calls of active or inactive are those of the source. No stated cut-off is given here; in the data, active means growth inhibition above about 70%; inactive means the rest.

Assay: NCI Yeast Anticancer Drug Screen. Data for the cln2 rad14 strain (AID 165);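 further: 0% = growth equal to vehicle treated cultures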
Conditions: S. cerevisiae cln2 rad14 strain, stronger effect = higher value
Experimental: Growth inhibition of yeast strains with defined genetic alterations is measured as a screen for potential anti-cancer activity. Selected strains with alterations in DNA damage repair or cell cycle control were exposed to compounds and growth inhibition was measured relative to vehicle treated controls. The strain used in this assay is cln2 rad14

[1] = at 5.0 µM (retest, dose inferred, filed as 0.5)
[2] = at 50.0 µM (retest, dose inferred, filed as 5.0)

Row | SMILES | growth inhibition [1] | growth inhibition [2] | growth inhibition (at 50.0 µM)
1 | CC(C)(C)[Si](C)(C)OCC1OC(n2cnc3c(N)ncnc32)C2OC(=S)OC12 (stereo unspecified) | 3% | 98% (active) | -15.6%
2 | Cc1ccc2c(/C=C/c3ccc(N(C)C)cc3)ccnc2c1C | 22% | 61% | 29.9%
3 | O=S(=O)(Oc1c(Cl)cc(Cl)cc1Cl)c1ccccc1 | -18% | 20% | -33.5%
4 | NCC(O)CSCc1ccc(Cl)cc1 (stereo unspecified) | -7% | 10% | 86.5% (active)
5 | Cc1[nH]nc(C(F)(F)F)c1N=NN(C)C | 81% (active) | 99% (active) | 99.1% (active)
6 | O=c1[nH]cc(F)c(=O)[nH]1 | 17% | 73% (active) | 66.7%
7 | OC1C#CCSCC#C/C=C\1 (stereo unspecified) | 60% | 93% (active) | 52%
8 | O=C(/C(=C/c1ccccc1)CBr)c1ccccc1 | 25% | 93% (active) | 41.5% and 67.5%
9 | COc1cc(NCCCCCNC(C)C)c2ncccc2c1Cl | 8% | 41% | 26.8%
10 | CN(C)CCC(=O)c1c[nH]c2ccccc12 | 77% (active) | 36% | 31.1%
11 | O=C(CCCN1CCC2(CC1)OC(=O)N(c1ccccc1)C2=O)c1ccccc1 | 64% | 85% (active) | 65%
12 | Clc1ccc(C(c2ccc(Cl)cc2)N2CCNCC2)cc1 | 61% | 88% (active) | –
13 | O=C(c1c(F)c(F)c(F)c(F)c1F)c1c(F)c(F)c(F)c(F)c1F | 38% | 70% (active) | 85.7% (active)
14 | CCc1nc2ccc(N=Nc3c(O)ccc4ccccc34)cc2[nH]1 | 9% | 41% | 91.9% (active)
